Laboratory results from the supplement of paper PMC4466140.

Tests used:
Test in all cases: SPOT peptide array binding signal intensity (averaged, normalized) (arbitrary units (background-subtracted, floor 0; scale differs between SH3 domains)); higher = stronger binding of the SH3 domain to the peptide
[1] = target: AgAbp1
How it was run: (§1)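 Peptides were synthetic 15-mers on cellulose membranes, with every cysteine replaced by serine. They were incubated overnight at 4°C with GST-SH3 domains from four yeast species at 10 μg/ml in TBS-based blocking buffer. Binding signal, the replicate-averaged normalized and background-subtracted spot intensity, is in arbitrary units that differ between domains.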

[2] = target: AgBbc1
How it was run: as §1

[3] = target: AgBem1-D1
How it was run: as §1

[4] = target: AgBzz1-D1
How it was run: as §1

[5] = target: AgBzz1-D2
How it was run: as §1

[6] = target: AgCyk3
How it was run: as §1

[7] = target: AgFus1
How it was run: as §1

[8] = target: AgHof1
How it was run: as §1

[9] = target: AgHse1
How it was run: as §1

[10] = target: AgLsb1
How it was run: as §1

[11] = target: AgLsb4
How it was run: as §1

[12] = target: AgMyo5
How it was run: as §1

[13] = target: AgNbp2
How it was run: as §1

[14] = target: AgRvs167
How it was run: as §1

[15] = target: AgSho1
How it was run: as §1

[16] = target: AgSla1-D1-D2
How it was run: as §1

[17] = target: AgSla1-D3
How it was run: as §1

[18] = target: CaAbp1-D1
How it was run: as §1

[19] = target: CaAbp1-D2
How it was run: as §1

[20] = target: CaBbc1
How it was run: as §1

[21] = target: CaBem1-D1
How it was run: as §1

[22] = target: CaBzz1-D1
How it was run: as §1

[23] = target: CaBzz1-D2
How it was run: as §1

[24] = target: CaCyk3
How it was run: as §1

[25] = target: CaFus1
How it was run: as §1

[26] = target: CaHof1
How it was run: as §1

[27] = target: CaHse1
How it was run: as §1

[28] = target: CaLsb1
How it was run: as §1

[29] = target: CaLsb4
How it was run: as §1

[30] = target: CaMyo5
How it was run: as §1

[31] = target: CaNbp2
How it was run: as §1

[32] = target: CaRvs167
How it was run: as §1

[33] = target: CaRvs167-3
How it was run: as §1

[34] = target: CaSho1
How it was run: as §1

[35] = target: CaSla1-D1-D2
How it was run: as §1

[36] = target: CaSla1-D3
How it was run: as §1

[37] = target: ScAbp1
How it was run: as §1

[38] = target: ScBbc1
How it was run: as §1

[39] = target: ScBem1-D1
How it was run: as §1

[40] = target: ScBzz1-D1
How it was run: as §1

[41] = target: ScBzz1-D2
How it was run: as §1

[42] = target: ScCyk3
How it was run: as §1

[43] = target: ScFus1
How it was run: as §1

[44] = target: ScHof1
How it was run: as §1

[45] = target: ScHse1
How it was run: as §1

[46] = target: ScLsb1
How it was run: as §1

[47] = target: ScLsb2
How it was run: as §1

[48] = target: ScLsb3
How it was run: as §1

[49] = target: ScLsb4
How it was run: as §1

[50] = target: ScMyo3
How it was run: as §1

[51] = target: ScMyo5
How it was run: as §1

[52] = target: ScNbp2
How it was run: as §1

[53] = target: ScPex13
How it was run: as §1

[54] = target: ScRvs167
How it was run: as §1

[55] = target: ScSho1
How it was run: as §1

[56] = target: ScSla1-D1-D2
How it was run: as §1

[57] = target: ScSla1-D3
How it was run: as §1

[58] = target: SpAbp1-D1
How it was run: as §1

[59] = target: SpBbc1
How it was run: as §1

[60] = target: SpBzz1-D1
How it was run: as §1

[61] = target: SpBzz1-D2
How it was run: as §1

[62] = target: SpCyk3
How it was run: as §1

[63] = target: SpHof1
How it was run: as §1

[64] = target: SpHof1-2
How it was run: as §1

[65] = target: SpHof1-3
How it was run: as §1

[66] = target: SpHse1
How it was run: as §1

[67] = target: SpLsb1
How it was run: as §1

[68] = target: SpLsb4
How it was run: as §1

[69] = target: SpMyo1
How it was run: as §1

[70] = target: SpNbp2
How it was run: as §1

[71] = target: SpPex13
How it was run: as §1

[72] = target: SpRvs167
How it was run: as §1

[73] = target: SpSla1-D1-D2
How it was run: as §1

[74] = target: SpSla1-D3
How it was run: as §1

NMLSRPRLAKLPSIR
SPOT peptide array binding signal intensity [1]: 124
SPOT peptide array binding signal intensity [2]: 16.5
SPOT peptide array binding signal intensity [3]: 394
SPOT peptide array binding signal intensity [4]: 23
SPOT peptide array binding signal intensity [5]: 3
SPOT peptide array binding signal intensity [6]: ≤ 0
SPOT peptide array binding signal intensity [7]: 458
SPOT peptide array binding signal intensity [8]: 331
SPOT peptide array binding signal intensity [9]: 2140
SPOT peptide array binding signal intensity [10]: 3.25
SPOT peptide array binding signal intensity [11]: 59
SPOT peptide array binding signal intensity [12]: ≤ 0
SPOT peptide array binding signal intensity [13]: 362
SPOT peptide array binding signal intensity [14]: 4.33
SPOT peptide array binding signal intensity [15]: 388
SPOT peptide array binding signal intensity [16]: 27
SPOT peptide array binding signal intensity [17]: 4.5
SPOT peptide array binding signal intensity [18]: 822
SPOT peptide array binding signal intensity [19]: 754
SPOT peptide array binding signal intensity [20]: 165
SPOT peptide array binding signal intensity [21]: 526
SPOT peptide array binding signal intensity [22]: 184
SPOT peptide array binding signal intensity [23]: 69.8
SPOT peptide array binding signal intensity [24]: 46
SPOT peptide array binding signal intensity [25]: 1210
SPOT peptide array binding signal intensity [26]: 0.25
SPOT peptide array binding signal intensity [27]: 183
SPOT peptide array binding signal intensity [28]: 2
SPOT peptide array binding signal intensity [29]: 290
SPOT peptide array binding signal intensity [30]: 46.5
SPOT peptide array binding signal intensity [31]: 1250
SPOT peptide array binding signal intensity [32]: 97.2
SPOT peptide array binding signal intensity [33]: 60.5
SPOT peptide array binding signal intensity [34]: 1490
SPOT peptide array binding signal intensity [35]: 663
SPOT peptide array binding signal intensity [36]: 254
SPOT peptide array binding signal intensity [37]: 424
SPOT peptide array binding signal intensity [38]: 3.5
SPOT peptide array binding signal intensity [39]: 21
SPOT peptide array binding signal intensity [40]: 22
SPOT peptide array binding signal intensity [41]: 29.5
SPOT peptide array binding signal intensity [42]: 35
SPOT peptide array binding signal intensity [43]: 826
SPOT peptide array binding signal intensity [44]: 28
SPOT peptide array binding signal intensity [45]: 2110
SPOT peptide array binding signal intensity [46]: 71.5
SPOT peptide array binding signal intensity [47]: ≤ 0
SPOT peptide array binding signal intensity [48]: 570
SPOT peptide array binding signal intensity [49]: 112
SPOT peptide array binding signal intensity [50]: 13.5
SPOT peptide array binding signal intensity [51]: ≤ 0
SPOT peptide array binding signal intensity [52]: 370
SPOT peptide array binding signal intensity [53]: 142
SPOT peptide array binding signal intensity [54]: 43
SPOT peptide array binding signal intensity [55]: 962
SPOT peptide array binding signal intensity [56]: 389
SPOT peptide array binding signal intensity [57]: 418
SPOT peptide array binding signal intensity [58]: 610
SPOT peptide array binding signal intensity [59]: 1
SPOT peptide array binding signal intensity [60]: 333
SPOT peptide array binding signal intensity [61]: 13
SPOT peptide array binding signal intensity [62]: 3
SPOT peptide array binding signal intensity [63]: 100
SPOT peptide array binding signal intensity [64]: 59.2
SPOT peptide array binding signal intensity [65]: 1590
SPOT peptide array binding signal intensity [66]: 2030
SPOT peptide array binding signal intensity [67]: 10.5
SPOT peptide array binding signal intensity [68]: 859
SPOT peptide array binding signal intensity [69]: 24.8
SPOT peptide array binding signal intensity [70]: 577
SPOT peptide array binding signal intensity [71]: 74
SPOT peptide array binding signal intensity [72]: 32.2
SPOT peptide array binding signal intensity [73]: 8
SPOT peptide array binding signal intensity [74]: 194

NLPKRKPPKLQGPFS
SPOT peptide array binding signal intensity [1]: 117
SPOT peptide array binding signal intensity [2]: 7.75
SPOT peptide array binding signal intensity [3]: 244
SPOT peptide array binding signal intensity [4]: 148
SPOT peptide array binding signal intensity [5]: 77.5
SPOT peptide array binding signal intensity [6]: 2.5
SPOT peptide array binding signal intensity [7]: 64
SPOT peptide array binding signal intensity [8]: 37.5
SPOT peptide array binding signal intensity [9]: 1020
SPOT peptide array binding signal intensity [10]: ≤ 0
SPOT peptide array binding signal intensity [11]: 56
SPOT peptide array binding signal intensity [12]: 4.75
SPOT peptide array binding signal intensity [13]: 247
SPOT peptide array binding signal intensity [14]: 2.67
SPOT peptide array binding signal intensity [15]: 12
SPOT peptide array binding signal intensity [16]: 258
SPOT peptide array binding signal intensity [17]: 2
SPOT peptide array binding signal intensity [18]: 1870
SPOT peptide array binding signal intensity [19]: 1400
SPOT peptide array binding signal intensity [20]: 51
SPOT peptide array binding signal intensity [21]: 13
SPOT peptide array binding signal intensity [22]: 157
SPOT peptide array binding signal intensity [23]: 162
SPOT peptide array binding signal intensity [24]: 102
SPOT peptide array binding signal intensity [25]: 186
SPOT peptide array binding signal intensity [26]: 0.5
SPOT peptide array binding signal intensity [27]: 119
SPOT peptide array binding signal intensity [28]: ≤ 0
SPOT peptide array binding signal intensity [29]: 127
SPOT peptide array binding signal intensity [30]: ≤ 0

KNRKNLPTIPIRLSG
SPOT peptide array binding signal intensity [61]: 1.5
SPOT peptide array binding signal intensity [62]: 23.5
SPOT peptide array binding signal intensity [63]: 1400
SPOT peptide array binding signal intensity [64]: 2230
SPOT peptide array binding signal intensity [65]: 1490
SPOT peptide array binding signal intensity [66]: 166
SPOT peptide array binding signal intensity [67]: 510
SPOT peptide array binding signal intensity [68]: 2330
SPOT peptide array binding signal intensity [69]: 25
SPOT peptide array binding signal intensity [70]: 336
SPOT peptide array binding signal intensity [71]: 9.5
SPOT peptide array binding signal intensity [72]: 1010
SPOT peptide array binding signal intensity [73]: 1490
SPOT peptide array binding signal intensity [74]: 6
